Results: PubChem BioAssay (Tox21)
“And” between values parts separate entries of the source, which are not always exact repeats. Identical values can stand only once. Unmarked numbers belong to inactive results. A call without a number means that no potency is given here. The source made the active and inactive calls. The call rests on the fitted dose curve; in most records, active means well fitted curve in the direction sought with a large enough effect in the repeat runs; inconclusive means weak or mixed curves; inactive means flat fitted curve, though single readings scatter.

experiment: qHTS assay to test for compound auto fluorescence at 590 nm (red) in HepG2 cell free culture (AID 720684); conditions: cell-free medium autofluorescence, red 540/590 nm; series mostly up to 91.3 µM
Description: U.S. Tox21 Program National Center for Advancing Translational Sciences [NCATS] NIH Chemical Genomics Center [NCGC] U.S. Environmental Protection Agency [EPA] National Institutes of Environmental Health Sciences [NIEHS] National Toxicology Program [NTP] U.S. Food and Drug Administration [FDA] Tox21 Assay Overview: Compound auto fluorescence often interferes with screening of the compound library against various biological targets and signaling pathways. Some of these compounds may have fluorophoric properties. Such properties may interfere with the assay outputs resulting in false positives and/or negatives. To decrease such complications and ensure the compound activities are relevant in terms of biological response, the Tox21 10K compound library was screened for auto fluorescence. From the fluorophores used as reporter signals in our screening assays, the auto fluorescence equivalencies of compounds against three fluorophores have been evaluated: Triamterene, Fluorescein and Rose Bengal sodium for blue, green and red fluorescence, respectively. The fluorescence intensities were measured using Excitation/Emission wavelengths at 405/460nm, 485/535nm and 540/590nm for blue, green and red labels, respectively. This assay includes the red fluorescence data.
Tox21 Assay Protocol Summary: 5 uL of culture medium (MEM containing 10% FBS) per well was dispensed into black wall/clear bottom 1536-well plates using a Multidrop Combi Dispenser (ThermoFisher Scientific, Waltham, MA). After 23 nL compound or DMSO vehicle was transferred into assay plate by a pintool work station (Kalypsys, San Diego, CA), fluorescence intensities in the assay plates were measured by an Envision (PerkinElmer, Shelton, CT) plate reader using three labels for measuring blue, green and red fluorescence at […] 460, 535 and 590nm respectively.
Potency means the concentration at half of the fitted maximal effect; tags describe the fitted curve by direction and shape or compound fluorescence and quenching.

SMILES	Potency	fluorescence, % of Rose Bengal
CC(C)(c1cc(Br)c(O)c(Br)c1)c1cc(Br)c(O)c(Br)c1	inactive	–
COC(=O)NCCC[Si](OC)(OC)OC	inactive	–
C1CC(COCC2CO2)CCC1COCC1CO1 (stereo not given)	inactive	–
CCCCCCOc1cc(C)c(O)c(C)c1C	inactive	–
O=Nc1ccc(NO)cc1	inactive	–
CCN(CC)CCOC(=O)C1(C2CCCCC2)CCCCC1	inactive	–
CC(CN(C)C)CN1c2ccccc2CCc2ccccc21 (stereo not given)	–	0.0079% [at 18.6 µM]
CCCCCCCCCCCCCCCC	inactive	–
CN(C)CCCN1c2ccccc2Sc2ccc(C(F)(F)F)cc21	inactive	–
CN1[C@@H]2CC[C@H]1CC(OC(=O)C(CO)c1ccccc1)C2 (stereo not given in full)	inactive	–
O=C1NCCN1CCN1CCC(c2cn(-c3ccc(F)cc3)c3ccc(Cl)cc23)CC1	inactive	–
CCCCCCCCCCCCN(CCO)CCO	inactive	–
CCN(CC)CCSC(=O)C(c1ccccc1)c1ccccc1	inactive	–
c1cc(OCC2CO2)cc(OCC2CO2)c1 (stereo not given)	inactive	–
Nc1ccc2cc3ccc(N)cc3nc2c1	inactive	–
CCCCOc1ccc(C(=O)CCN2CCCCC2)cc1	–	-0.355% [at 18.6 µM]
CC(C)N=C(N)/N=C(\N)Nc1ccc(Cl)cc1	–	0.0381% [at 18.6 µM]
CCN=c1cc2oc3cc(NCC)c(C)cc3c(-c3ccccc3C(=O)OCC)c-2cc1C	2.82 µM [fluorescent] (active) and 3.55 µM [fluorescent] (active)	–
C[Si](C)(C)Cl	inactive	–
CCC(C)(C)c1cc(O)c(C(C)(C)CC)cc1O	inactive	–

SMILES	Potency	fluorescence, % of Rose Bengal
SCCCCCCCCS	inactive	–
Cc1oc(-c2ccccc2)nc1CCOc1ccc(C[C@H](Nc2ccccc2C(=O)c2ccccc2)C(=O)O)cc1	inactive	–
CC1CCCNC1 (stereo not given)	inactive	–
CCCCC(CC)COC(=O)c1ccc(O)cc1 (stereo not given)	inactive	–
O=C(O)CCn1c2c(c3ccccc31)C[C@H](NS(=O)(=O)c1ccc(F)cc1)CC2	inactive	–
CCCCCCCC/C=C/CCCOC(C)=O	inactive	–
COC(=O)CC(C)CCC=C(C)C (stereo not given)	inactive	–
C[C@@]12C(=O)OC(=O)[C@]1(C)C1CCC2O1	–	-0.0041% [at 18.6 µM]
Cc1occc1SSc1ccoc1C	inactive	–
CCCCOC(=O)C(C)CC (stereo not given)	inactive	–
C(=C/c1ccccc1)/c1ccccc1	inactive	–
C=CC(C)(CCC=C(C)C)OC(=O)/C=C/c1ccccc1 (stereo not given)	inactive	–
O=C(O)Cc1ccc(OCCNC[C@H](O)c2ccccc2)cc1	inactive	–
COC(=O)[C@]1(C)CCC[C@@]2(C)[C@H]1CC=C1C=C(C(C)C)CC[C@@H]12	inactive	–
CCCCNc1c(C(=O)OCC)c(C)nc2c1cnn2CC	inactive	–
CCC(C)c1cc([N+](=O)[O-])cc([N+](=O)[O-])c1OC(=O)OC(C)C (stereo not given)	inactive	–
CCN=C1C=CC(=C(c2ccc(N(CC)CC)cc2)c2ccc(N(CC)CC)cc2)c2ccccc21	inactive	–
CCOC(=O)C1=C(C)NC(C)=C(C(=O)OCC)C1c1ccccc1/C=C/C(=O)OC(C)(C)C	inactive	–
O=C1NC2CCCCN2C12CCN(CCCN1c3ccccc3CCc3ccc(Cl)cc31)CC2 (stereo not given)	inactive	–
CC(C)OC(=O)c1cc(C(=O)OC(C)C)cc([N+](=O)[O-])c1	inactive	–
